These compounds were tested on Vero E6 infected with SARS-CoV-2 (assay: morphology score (similarity to uninfected cells); higher = more like uninfected cells). Conditions: 24 h.

| SMILES | morphology score |
| --- | --- |
| Nc1nc2c(ncn2COCCO)c(=O)[nH]1 [acyclovir] (10 µM) | 0.109 |
| CC(C)CNc1nc(-c2cccc3ncccc23)cn2c(-c3ccc(C(=O)NC4CC4)cc3)cnc12 (10 µM) | -0.233 |
| Cc1cc(C)c(S(=O)(=O)Nc2cccc(C(F)(F)F)c2)c(C)c1 (10 µM) | 0.152 |
| O=C(NCCCCCCNC(=O)ON=C1CCCCC1)ON=C1CCCCC1 (10 µM) | 0.11 |
| CO[C@H]1CC[C@H](N2C(=O)CNc3ncc(-c4ccc(C(C)(C)O)nc4)nc32)CC1 (0.833333 µM) | 0.21 |
| O=C1COc2nccc(-c3ccccc3F)c2CN1Cc1cc(C(F)(F)F)cc(C(F)(F)F)c1 (10 µM) | -0.194 |
| c1ccc(NCc2ccc(CNc3ccccn3)cc2)nc1 (10 µM) | -0.0443 |
| CN(C)C(=O)c1cc2cnc(Nc3ccc(N4CCNCC4)cn3)nc2n1C1CCCC1 [ribociclib] (10 µM) | 0.244 |
| CC(C)C[C@H](NC(=O)CNC(=O)c1cc(Cl)ccc1Cl)B1OC(=O)C(CC(=O)O)(CC(=O)O)O1 (0.833333 µM) | -0.0464 |
| CC(=O)Nc1ccc(S(=O)(=O)c2ccc(NC(C)=O)cc2)cc1 [acedapsone] (10 µM) | 0.233 |
| COc1ccc2[nH]c(I)c(CCNC(C)=O)c2c1 [2-iodomelatonin] (10 µM) | 0.0455 |
| COC(=O)CCC(=O)CN [methyl-aminolevulinate] (10 µM) | 0.118 |
| CN1CCN(C(=O)c2cc3cc(Cl)ccc3[nH]2)CC1 (10 µM) | -0.00911 |
| O=C(c1cc(S(=O)(=O)Nc2ccccc2F)c(F)cc1Cl)N1CCN2CCC[C@@H]2C1 (10 µM) | 0.0625 |
| Cc1c(I)c(=O)n(-c2ccccc2)n1C [iodoantipyrine] (10 µM) | 0.0311 |
| O=[N+]([O-])C(Br)(CO)CO [bronopol] (10 µM) | -0.0828 |
| CCN1CCCC(OC(=O)C(c2ccccc2)c2ccccc2)C1 (centres undefined) [piperidolate] (10 µM) | 0.17 |
| CSc1cc2c(cc1C(F)(F)F)N(C(=O)Nc1cccnc1)CC2 (10 µM) | -0.166 |
| O=C(/C=C/c1ccc2c(c1)OCO2)N1CCCCC1 [ilepcimide] (10 µM) | 0.197 |
| CN(C)c1cccc(-c2c3c(=O)n(-c4ccccc4Cl)[nH]c3cc(=O)n2C)c1 (10 µM) | 0.165 |
| O=S(=O)(c1ccccc1)c1cnc2c(N3CCNCC3)cccc2c1 (10 µM) | -0.0691 |
| C[C@@H](C1=C(CCN(C)C)Cc2ccccc21)c1ccccn1 (racemic) [dimetindene] (10 µM) | 0.121 |
| O=C1OC(OC(=O)c2cccnc2Nc2cccc(C(F)(F)F)c2)c2ccccc21 (centres undefined) [talniflumate] (10 µM) | -0.0899 |
| Oc1ccc2ccccc2c1Cc1c(O)ccc2ccccc12 (10 µM) | 0.0699 |
| CNCC[C@H](Oc1cccc2ccccc12)c1cccs1 [duloxetine] (10 µM) | 0.747 |
| c1ccc(-c2n[nH]c3c2oc2ccccc23)cc1 (10 µM) | 0.0627 |
| Cn1ncc(Cl)c1-c1cc(C(=O)N[C@H](CN)Cc2cccc(F)c2)sc1Cl (10 µM) | 0.197 |
| Oc1ccc(Cl)cc1 [parachlorophenol] (10 µM) | 0.063 |
| COc1ccc2c(c1)C=C1Cn3c-2c(C2CCCCC2)c2ccc(cc23)C(=O)NS(=O)(=O)N(C)CCOCCN(C)C1=O (10 µM) | 0.153 |

The compounds below were run on Vero E6 infected with SARS-CoV-2 (assay: SARS-CoV-2 infection rate relative to infected DMSO; higher = more infection, active = 60 or less). Conditions: 24 h.

| SMILES | SARS-CoV-2 infection rate |
| --- | --- |
| CC(C)(CC(=O)N1CCCC1)NCC(=O)N1C[C@@H](F)C[C@H]1C#N (10 µM) | 102% (inactive) |
| Cc1ccc(NC(=O)Nc2cc(C(F)(F)F)ccc2F)cc1Nc1ccc2c(c1)NC(=O)/C2=C\c1ccc[nH]1 (10 µM) | 51.5% (active) |
| CCCCCCCCCCC(CO)CCCCCCCC (centres undefined) [2-octyldodecan-1-ol] (10 µM) | 110% (inactive) |
| Cc1ccc(S(=O)(=O)OCC(=O)Nc2ccc(C(=O)O)c(O)c2)cc1 [STAT3-inhibitor-VI] (10 µM) | 110% (inactive) |
| COc1ccccc1N1CCN(CCN2C(=O)c3ccccc3C(C)(C)C2=O)CC1 (10 µM) | 100% (inactive) |
| CN(C)CCOC(=O)COc1ccc(Cl)cc1 [meclofenoxate] (10 µM) | 90.5% (inactive) |
| CC(=O)[C@]1(N)Cc2c(O)c3c(c(O)c2[C@@H](O[C@H]2C[C@H](O)[C@H](O)CO2)C1)C(=O)c1ccccc1C3=O [amrubicin] (0.833333 µM) | 92.5% (inactive) |
| Cc1ccc(OC[C@@H](O)[C@H](C)NC(C)C)c2c1CCC2 (racemic) (10 µM) | 110% (inactive) |
| NNc1nncc2ccccc12 [hydralazine] (10 µM) | 104% (inactive) |
| COc1ccc(-c2cc(=O)c3c(O)cc(O[C@@H]4O[C@H](CO[C@@H]5O[C@@H](C)[C@H](O)[C@@H](O)[C@H]5O)[C@@H](O)[C@H](O)[C@H]4O)cc3o2)cc1O [diosmin] (10 µM) | 106% (inactive) |
| O=C(NC1CCN(CCCCC2(C(=O)NCC(F)(F)F)c3ccccc3-c3ccccc32)CC1)c1ccccc1-c1ccc(C(F)(F)F)cc1 [lomitapide] (0.833333 µM) | 87.5% (inactive) |
| Nc1nc2c(ncn2COCCO)c(=O)[nH]1 [acyclovir] (10 µM) | 104% (inactive) |
| CC(C)CNc1nc(-c2cccc3ncccc23)cn2c(-c3ccc(C(=O)NC4CC4)cc3)cnc12 (10 µM) | 99.5% (inactive) |
| Cc1cc(C)c(S(=O)(=O)Nc2cccc(C(F)(F)F)c2)c(C)c1 (10 µM) | 108% (inactive) |
| O=C(NCCCCCCNC(=O)ON=C1CCCCC1)ON=C1CCCCC1 (10 µM) | 104% (inactive) |
| CO[C@H]1CC[C@H](N2C(=O)CNc3ncc(-c4ccc(C(C)(C)O)nc4)nc32)CC1 (0.833333 µM) | 82.5% (inactive) |
| O=C1COc2nccc(-c3ccccc3F)c2CN1Cc1cc(C(F)(F)F)cc(C(F)(F)F)c1 (10 µM) | 108% (inactive) |
| c1ccc(NCc2ccc(CNc3ccccn3)cc2)nc1 (10 µM) | 102% (inactive) |
| CN(C)C(=O)c1cc2cnc(Nc3ccc(N4CCNCC4)cn3)nc2n1C1CCCC1 [ribociclib] (10 µM) | 113% (inactive) |
| CC(C)C[C@H](NC(=O)CNC(=O)c1cc(Cl)ccc1Cl)B1OC(=O)C(CC(=O)O)(CC(=O)O)O1 (0.833333 µM) | 108% (inactive) |

| SMILES | SARS-CoV-2 infection rate |
| --- | --- |
| CC(=O)Nc1ccc(S(=O)(=O)c2ccc(NC(C)=O)cc2)cc1 [acedapsone] (10 µM) | 98% (inactive) |
| COc1ccc2[nH]c(I)c(CCNC(C)=O)c2c1 [2-iodomelatonin] (10 µM) | 88% (inactive) |
| COC(=O)CCC(=O)CN [methyl-aminolevulinate] (10 µM) | 90% (inactive) |
| CN1CCN(C(=O)c2cc3cc(Cl)ccc3[nH]2)CC1 (10 µM) | 111% (inactive) |
| O=C(c1cc(S(=O)(=O)Nc2ccccc2F)c(F)cc1Cl)N1CCN2CCC[C@@H]2C1 (10 µM) | 104% (inactive) |
| Cc1c(I)c(=O)n(-c2ccccc2)n1C [iodoantipyrine] (10 µM) | 118% (inactive) |
| O=[N+]([O-])C(Br)(CO)CO [bronopol] (10 µM) | 108% (inactive) |
| CCN1CCCC(OC(=O)C(c2ccccc2)c2ccccc2)C1 (centres undefined) [piperidolate] (10 µM) | 106% (inactive) |
| CSc1cc2c(cc1C(F)(F)F)N(C(=O)Nc1cccnc1)CC2 (10 µM) | 112% (inactive) |
| O=C(/C=C/c1ccc2c(c1)OCO2)N1CCCCC1 [ilepcimide] (10 µM) | 95.5% (inactive) |
| CN(C)c1cccc(-c2c3c(=O)n(-c4ccccc4Cl)[nH]c3cc(=O)n2C)c1 (10 µM) | 112% (inactive) |
| O=S(=O)(c1ccccc1)c1cnc2c(N3CCNCC3)cccc2c1 (10 µM) | 106% (inactive) |
| C[C@@H](C1=C(CCN(C)C)Cc2ccccc21)c1ccccn1 (racemic) [dimetindene] (10 µM) | 94.8% (inactive) |
| O=C1OC(OC(=O)c2cccnc2Nc2cccc(C(F)(F)F)c2)c2ccccc21 (centres undefined) [talniflumate] (10 µM) | 108% (inactive) |
| Oc1ccc2ccccc2c1Cc1c(O)ccc2ccccc12 (10 µM) | 104% (inactive) |
| CNCC[C@H](Oc1cccc2ccccc12)c1cccs1 [duloxetine] (10 µM) | 47% (active) |
| c1ccc(-c2n[nH]c3c2oc2ccccc23)cc1 (10 µM) | 98.5% (inactive) |
| Cn1ncc(Cl)c1-c1cc(C(=O)N[C@H](CN)Cc2cccc(F)c2)sc1Cl (10 µM) | 107% (inactive) |
| Oc1ccc(Cl)cc1 [parachlorophenol] (10 µM) | 98% (inactive) |
| COc1ccc2c(c1)C=C1Cn3c-2c(C2CCCCC2)c2ccc(cc23)C(=O)NS(=O)(=O)N(C)CCOCCN(C)C1=O (10 µM) | 97.5% (inactive) |
